Most compounds without a hit are left out; they make up all but 2.6% or so of the library.
Cruzain Triton: qHTS Assay for Promiscuous and Specific Inhibitors of Cruzain (with detergent); Cruzipain (Trypanosoma cruzi), P25779; purified cruzain, Z-FR-AMC fluorescence, 0.01% Triton; Potency, µM, hits mostly inhibitors; 200,000 compounds, 0.43% hits; AID 1478, 2009; note: nearly all actives have a fitted effect of over 40% in size
Target sequence (P25779 123-467 limits assumed): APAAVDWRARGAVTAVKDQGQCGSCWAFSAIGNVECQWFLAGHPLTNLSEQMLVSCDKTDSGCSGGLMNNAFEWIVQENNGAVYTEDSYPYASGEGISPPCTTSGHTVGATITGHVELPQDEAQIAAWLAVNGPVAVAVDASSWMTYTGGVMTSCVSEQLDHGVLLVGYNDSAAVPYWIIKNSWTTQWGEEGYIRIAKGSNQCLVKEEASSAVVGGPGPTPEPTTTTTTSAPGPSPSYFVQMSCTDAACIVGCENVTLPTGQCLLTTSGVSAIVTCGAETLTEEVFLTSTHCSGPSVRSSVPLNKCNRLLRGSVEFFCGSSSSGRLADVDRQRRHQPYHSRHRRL
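Enzyme 1.5 nM, Z-FR-AMC 2 uM, NaOAc 100 mM pH 5.5, DTT 5 mM, Triton X-100 0.01%; 15 min RT compound preincubation; kinetic ex360/em450, 60 s delta.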
Cruzain noTriton: qHTS Assay for Promiscuous and Specific Inhibitors of Cruzain (without detergent). Cruzipain (Trypanosoma cruzi), P25779. Potency, µM, hits mostly inhibitors. 200,000 compounds, 2.3% hits. AID 1476, 2009. purified cruzain, Z-FR-AMC fluorescence, no detergent; note: nearly all actives have a fitted effect of over 40% in size
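Detergent-free condition (0.00005% Triton X-100) in acetate buffer pH 5.5 with DTT. 1.5 nM enzyme and compound were pre-mixed 15 min, then 2 uM Z-FR-AMC substrate added; reaction progress from fluorescence change between first and third reads (60 s).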
Hits are given with their value; i = inactive; ? = inconclusive. Calls come from the whole dose curve; as a rule, active = well fitted curve in the direction sought with a large enough effect; inconclusive = small, poorly fitted or top-dose-only effect, or another doubt; inactive = no such curve, though single readings can be large; an effect the other way counts as inactive or inconclusive.

SMILES	Cruzain Triton	Cruzain noTriton
Cc1ccc(-c2cn3c(n2)sc2cc(C(=O)NC4CCCCCC4)ccc23)c(C)c1	i	10µM
CC1=C(c2ccc(C)cc2)S(=O)(=O)N(Cc2ccc(C(=O)Nc3ccc(C)c(F)c3)cc2)C1=O	i	20µM
O=C(Nc1ccccc1N1CCCC1)c1ccc(Br)o1	i	i
CCC1CCc2nc3sc(C(=O)Nc4cccc(F)c4)c(N)c3cc2C1 (stereo unspecified)	i	5µM
COc1ccc(Nc2nnc(-c3ccc(C)c(S(=O)(=O)N4CCN(C)CC4)c3)c3ccccc23)cc1	i	i
O=C(CNC(=O)c1ccco1)OCC(=O)c1ccc2c(c1)CCCC2	i	i
CCOC(=O)c1c(NC(=O)c2cc3nc(-c4ccc(OC)cc4)cc(C(F)(F)F)n3n2)sc2c1CCC(C)C2 (stereo unspecified)	i	i
COc1cc(OC)cc(C(=O)NCC(=O)OCC(=O)NC(C)(C)C)c1	i	i
CCOc1ccc(C2SCC(=O)N2c2c(C)n(C)n(-c3ccccc3)c2=O)cc1 (stereo unspecified)	i	i
O=C(NC1CCN(Cc2ccccc2)CC1)c1ccc(Cn2c(=O)c3ccccc3n(Cc3ccc(F)cc3)c2=O)cc1	i	i
COc1cccc(/C=N/NC(=O)c2nc(-c3ccccc3)cc(-c3ccccc3)n2)c1O	i	12.6µM
CCOc1ccc(CNC(=O)Cn2c(=O)c3cccn3c3ccc(F)cc32)cc1OC	i	i
CC(C)(C)C1CCc2c(sc(NC(=O)c3ccncc3)c2C(=O)Nc2ccccc2Cl)C1 (stereo unspecified)	i	i
Cc1ccc(-c2csc(NC(=S)NC(=O)c3cccs3)n2)cc1	i	16µM
COc1ccc(CNC(=O)c2c(Nc3ccc(OC)cc3OC)sc(C(=O)c3ccc(Cl)cc3)c2N)cc1	i	12.6µM
COc1ccccc1/C=C\C=N\n1c(C2CCCCC2)n[nH]c1=S	i	6.31µM
COc1ccc(C(=O)Nc2cc(C(=O)c3ccccc3)c(C)oc2=O)cc1	13µM	16µM
COc1ccc(C2=Nc3ccc(F)cc3NC(c3cccc(C(F)(F)F)c3)=N2)cc1	i	?
COc1cc(NC(=O)O[C@@H]2C(=O)c3cc(Br)ccc3O[C@H]2c2ccc3c(c2)OCO3)cc(OC)c1OC	i	i
COc1cccc([C@@H]2Oc3ccc(Br)cc3C[C@H]2OC(=O)NS(=O)(=O)c2ccc(F)cc2)c1	i	i
CCN(CC)S(=O)(=O)c1ccc(Cl)c(NC(=O)c2cc(Cl)ccc2Cl)c1	i	i
NC(=S)N/N=C/c1ccc(-c2cc(Cl)cc(Cl)c2)o1	4.47µM	10µM
CC1=CC(=O)C=C(C)C1=NOC(=O)/C=C\c1ccccc1	i	i
O=C(Cc1cc(=O)oc2cc(O)ccc12)NCC1CCC(C(=O)O)CC1 (stereo unspecified)	25µM	i
Cc1cc(Cl)ccc1OCc1cc(=O)n2c3c(sc2n1)CCCC3	i	i
SMILES	Cruzain Triton	Cruzain noTriton
CS(=O)(=O)N1CCC(N2CCN(Cc3ccc(F)cc3)C(=O)C2=O)CC1	i	i
CCn1c2ccccc2c2cc(NC(=O)c3cccc([N+](=O)[O-])c3)ccc21	i	i
O=C(Nc1cccc(C(=O)OCc2cc(=O)n3c4c(sc3n2)CCCC4)c1)c1cccc(F)c1	i	i
O=C(NC(=S)Nc1cc(-c2nc3ccccc3[nH]2)ccc1Cl)c1ccc2c(c1)OCO2	18µM	32µM
CCCOc1ccc(/C=N/Nc2cccc([N+](=O)[O-])c2)c(O)c1	i	?
COc1cc2c(cc1NC(=S)NC(=O)c1c(OC)cccc1OC)oc1ccccc12	i	6.3µM
c1ccc(Nc2ccccc2)cc1	i	i
CC(C)c1ccc(NC(=O)Cn2cc(S(=O)(=O)N3CCN(c4ccccc4F)CC3)c3ccccc3c2=O)cc1	i	7.94µM
COc1ccc(NC(=O)CSc2ccc3c4c(cccc24)C(=O)c2ccccc2-3)cc1	i	13µM
CCN(c1ccccc1)S(=O)(=O)c1ccc(NC(=O)c2cc(=O)c3cc(C)c(C)cc3o2)cc1	i	i
Cc1cc(C)c(-c2csc(NC(=O)COC(=O)c3ccc4c(c3)OCO4)n2)c(C)c1	i	?
COC(=O)CSc1ncc2c(n1)-c1ccccc1N(Cc1ccccc1C)S2(=O)=O	i	13µM
CN(C)c1ccc(C2C=C(c3ccccc3)Nc3nnnn32)cc1 (stereo unspecified)	i	i
CCn1ccc2cc(S(=O)(=O)N3CCCN(C(=O)Nc4cccc(SC)c4)CC3)ccc21	i	?
CSc1ccc(C2c3c(oc4ccc(F)cc4c3=O)C(=O)N2c2ccc(C)cn2)cc1 (stereo unspecified)	i	i
Cc1ccc(CN2C(=O)c3ccccc3Sc3ccc(C(=O)N4CCOCC4)cc32)cc1	i	?
CC12CCC(C(=O)N(CSC(=S)N/N=C\c3ccccc3)C1=O)C2(C)C (stereo unspecified)	i	i
Cc1cccc(C(=O)N2CCc3cc(CNC(=O)CCc4ccccc4)ccc32)c1	i	i
CC(=O)c1ccc(NC(=O)c2ccc3c(c2)N(Cc2cccc(Cl)c2)C(=O)c2ccccc2S3(=O)=O)cc1	i	10µM
COCCCNC(=O)C1CCN(Cc2nc(-c3ccc(OC)c(OC)c3)oc2C)CC1	i	i
COc1ccc(CNC(=O)c2c(Nc3ccccc3C)sc(C(=O)c3ccccc3)c2N)cc1	i	?
O=C(NCc1ccc(-c2nc3ccccc3s2)cc1)c1ccco1	i	25.1µM
Cn1cc(C2=C(c3ccc(Cl)cc3Cl)C(=O)NC2=O)c2ccccc21	i	i
COc1ccc(-c2cn3c(n2)sc2cc(C(=O)NC4CCCCCC4)ccc23)cc1	i	i
CCCOc1ccc(C(=O)Nc2nc(C)c(Cc3ccc4c(c3)OCO4)s2)cc1	i	i
SMILES	Cruzain Triton	Cruzain noTriton
CCc1cccc(CC)c1NC(=O)CCS(=O)(=O)c1ccc2c(c1)CCN2C(C)=O	i	i
N#Cc1cccc(NC(=O)CSc2ccccc2)c1	i	i
COc1ccc(-c2nc(=S)c3c([nH]2)Oc2ccc(C)cc2C3)cc1O	i	10µM
Cc1nc(SCC(=O)Nc2ccc(F)cc2)c(C#N)c(C)c1CC(=O)c1ccc(Br)cc1	i	?
O=C(Cn1nnc(-c2ccc(C(F)(F)F)cc2)n1)NCCc1ccccc1	i	i
COc1ccc(/C=N/NC(=O)c2nn(-c3ccccc3)c(=O)c3c(N)scc23)cc1	i	20µM

Source: PubChem
